Data on six compounds can be found in PubChem BioAssay (Tox21).

A short description of assay [1]: qHTS assay to identify small molecule agonists of the constitutive androstane receptor (CAR) signaling pathway - cell viability counter screen (AID 1224836). Note: nearly all actives have a fitted effect of over 45% in size. Note: potency is the fitted concentration of half-maximal effect. Summed up: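 Cells were seeded and incubated 4 hrs. Compounds were added across 15 concentrations together with PK11195 at 0.75 uM final. Plates were incubated 23 hrs at 37 C. CellTiter-Fluor was added and fluorescence measured.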
A general note: In qHTS, concentration-response curves come from the screen itself.

Assay [2] can be described thus: qHTS assay to identify small molecule antagonists of the constitutive androstane receptor (CAR) signaling pathway - cell viability counter screen (AID 1224837). Note: nearly all actives have a fitted effect of over 45% in size. Note: potency is the fitted concentration of half-maximal effect. Summed up:
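HepG2 cells stably carrying hCAR and CYP2B6-2.2kb reporter, stimulated with 50 nM CITCO and compounds at 15 concentrations for 23 h at 37 C. Viability measured by CellTiter-Fluor fluorescence.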

Assay [3] deals with Nuclear receptor subfamily 1 group I member 3 (Homo sapiens) (UniProt Q14994). The assay is described as follows: qHTS assay to identify small molecule antagonists of the constitutive androstane receptor (CAR) signaling pathway (AID 1224838). Note: nearly all actives have a fitted effect of over 40% in size. Note: potency is the fitted concentration of half-maximal effect. The method in brief:
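HepG2 cells stably carrying hCAR and a CYP2B6-2.2kb luciferase reporter, seeded 4 hrs before compound (15 concentrations). Stimulated with 50 nM CITCO for 24 hr at 37 C. ONE-Glo luminescence read after 30 min at room temperature.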

For assay [4] the target is unchanged. The assay is described as follows: qHTS assay to identify small molecule agonists of the constitutive androstane receptor (CAR) signaling pathway (AID 1224839). For activation: % is set by controls: 0 for no effect and ±100 for the full control effect. Note: nearly all actives have a fitted effect of over 15% in size. Note: potency is the fitted concentration of half-maximal effect. The method in brief:
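Cells were plated and incubated 4 hrs, then dosed with compounds at 15 concentrations. PK11195 was added to 0.75 uM final. After 24 hrs at 37 C, luciferase luminescence was measured.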

Assay [5] deals with Thyrotropin receptor (Homo sapiens) (UniProt P16473). The assay is described as follows: qHTS assay to identify small molecule agonists of the thyroid stimulating hormone receptor (TSHR) signaling pathway (AID 1224843; calls by dose curve; note: nearly all actives have a fitted effect of over 45% in size; note: potency is the fitted concentration of half-maximal effect; for activation: % is set by controls: 0 for no effect and ±100 for the full control effect). Summed up: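 Screening of the Tox21 10K collection used HEK293 cells engineered with TSHR at 800 cells per well. After a 30-min room-temperature compound exposure, HTRF cAMP reagents were added and fluorescence recorded 1 h later.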

Assay [6] can be described thus: qHTS assay to identify small molecule agonists of the hypoxia (HIF-1) signaling pathway - cell viability counter screen (AID 1224844; calls by dose curve; note: nearly all actives have a fitted effect of over 50% in size; note: potency is the fitted concentration of half-maximal effect). The method in brief: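 HRE-bla ME-180 cells, 2,000/well in 0.5% dialyzed FBS medium, treated 17 h at 37C with compounds. Viability read in the same wells as the bla reporter, by CellTiter-Glo luminescence after 30 min at room temperature.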

Assay [7] in a line: qHTS assay to identify small molecule agonists of H2AX (AID 1224845; active = well fitted activation curve with a large enough effect in the signal ratio in the repeat runs, not every such curve was filed as active; the % refers to the signal ratio; note: potency is the fitted concentration of half-maximal effect). The method in brief:
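Phospho-H2AX Ser139 measured by HTRF (ex 320 nm; em 665 and 620 nm) after 24 hr antibody incubation. Compounds, 15 concentrations, 0.76% DMSO, were applied to CHO-K1 cells for 3hr at 37C before lysis.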

Assay [8] is described as follows: qHTS assay to identify small molecule agonists of H2AX - cell viability counter screen (AID 1224847; calls by dose curve; note: nearly all actives have a fitted effect of over 30% in size; note: potency is the fitted concentration of half-maximal effect). Summed up:
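Cytotoxicity counter screen in wild-type CHO-K1 cells: a 3 hr compound treatment at 37C across 15 concentrations, followed by CellTiter-Glo luminescence to gauge viable cells.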

Assay [9] in a line: qHTS assay to identify small molecule agonists of the estrogen related receptor (ERR) signaling pathway from Tox21 library (AID 1224849; calls by dose curve; note: % is set by controls: 0 for no effect and ±100 for the full control effect; nearly all actives have a fitted effect of over 15% in size). To be noted: ERR reporter cell line, ONE-Glo luciferase, 18 h. Summed up:
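ERR reporter cells (NTP line) pre-incubated 6 hours at 37 C, then exposed to compounds for 18 hours at 37 C. ONE-Glo luciferase luminescence was read after 30 minutes at room temperature.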

Assay [10] is described as follows: qHTS RealTime-Glo MT Cell Viability Assay in HepG2 cells - 24 hour (AID 1224867). Note: nearly all actives have a fitted effect of over 50% in size. Note: potency is the fitted concentration of half-maximal effect. The method in brief:
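HepG2 suspension premixed with RealTime-Glo reagents is plated at 600 cells per well and left 5 h at 37 C/5% CO2. Compounds in DMSO then go in, and bioluminescence reflecting viable cell number is recorded over 40 h.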

Assay [11] can be described thus: qHTS RealTime-Glo MT Cell Viability Assay in HEK293 cells - 32 hour (AID 1224868). Note: nearly all actives have a fitted effect of over 50% in size. Note: potency is the fitted concentration of half-maximal effect. The method in brief:
(§1)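 Reads taken at 0, 8, 16, 24, 32 and 40 h from the same wells. HEK293 cells (600/well) carried RealTime-Glo reagents from seeding, with compound added after a 5 h settle at 37 C.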

The nature of assay [12]: A CellTox Green Cytotoxicity Assay to monitor cytotoxicity in HEK293 cells - 0 hour (AID 1224869). Note: % is set by controls: 0 for no effect and ±100 for the full control effect; nearly all actives have a fitted effect of over 50% in size. The method in brief: (§2)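 HEK293 cells, 600/well, were preincubated 5 hours and then exposed to compounds at 37 C for up to 40 hours. A cell-impermeant cyanine dye staining dead-cell DNA was read by fluorescence at 0, 8, 16, 24, 32 and 40 h time points.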
A short description of assay [13]: A CellTox Green Cytotoxicity Assay to monitor cytotoxicity in HEK293 cells - 40 hour (AID 1224871). Note: nearly all actives have a fitted effect of over 45% in size. Note: potency is the fitted concentration of half-maximal effect. Summed up:
as §2

A short description of assay [14]: qHTS RealTime-Glo MT Cell Viability Assay in HEK293 cells - 16 hour (AID 1224872). Note: nearly all actives have a fitted effect of over 50% in size. Note: potency is the fitted concentration of half-maximal effect. The method in brief:
as §1

Assay [15] can be described thus: qHTS assay to identify small molecule antagonists of the estrogen related receptor signaling pathway with the pleiotropic PPARgamma coactivator (PGC) from Tox21 10K library - cell viability counter screen (AID 1224840; active = well fitted cell-killing curve with a large enough effect in the repeat runs, not every such curve was filed as active; note: nearly all actives have a fitted effect of over 40% in size; note: potency is the fitted concentration of half-maximal effect). Summed up:
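PGC/ERR cells (2,000/well) plated 6 h, then compound-treated for 17.5 h at 37 C. Viability measured by CellTiter-Fluor fluorescence after 30 min at 37 C, multiplexed with the pathway assay.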

The nature of assay [16]: qHTS RealTime-Glo MT Cell Viability Assay in HepG2 cells - 40 hour (AID 1224870). Note: nearly all actives have a fitted effect of over 50% in size. Note: potency is the fitted concentration of half-maximal effect. Summed up: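 Real-time viability: cells seeded at 600 per well together with NanoLuc and cell-permeant prosubstrate, compounds added after 5 h incubation. Luminescence tracked at 0, 8, 16, 24, 32 and 40 h of exposure.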
A short description of assay [17]: qHTS assay to identify small molecule agonists of the estrogen related receptor signaling pathway with the pleiotropic PPARgamma coactivator (PGC) from Tox21 10K library (AID 1224842). For activation: % is set by controls: 0 for no effect and ±100 for the full control effect. Note: nearly all actives have a fitted effect of over 15% in size. Note: potency is the fitted concentration of half-maximal effect. Summed up: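 Luminescence from One-Glo (30 min, room temperature) measured after PGC/ERR cells had 18 h at 37 C with pinned compound (23 nL in DMSO). Cells had been seeded at 2,000 per well and pre-incubated 6 h.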

Assay [18] is described as follows: qHTS assay to identify small molecule antagonists of the estrogen related receptor signaling pathway with the pleiotropic PPARgamma coactivator (PGC) from Tox21 10K library (AID 1224841; call rule not given here). The method in brief:
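PGC/ERR cell line, 2,000 cells/well, pre-incubated 6 hours at 37 C, then exposed to compounds for 18 hours at 37 C; luciferase read with One-Glo luminescence after 30 min at room temperature.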

Assay [19] in a line: qHTS assay to identify small molecule antagonists of the estrogen related receptor (ERR) signaling pathway from Tox21 library (AID 1224848). The method in brief: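 Antagonist-mode screen of the Tox21 10K library in an NTP-provided ERR reporter cell line; 18 h compound exposure at 37 C, luminescence measured with ONE-Glo.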

SMILES strings stand for the structures. Values joined by “and” are separate entries in the source; they are usually repeats but may differ in a detail not shown here. Identical values can stand only once. Records with an inconclusive call do not appear. Some structures have more than one record in an assay (separate samples or runs), and their calls can disagree. Active and inactive are the calls of the source. Unless noted, calls come from the whole dose curve; as a rule, active = well fitted curve in the direction sought with a large enough effect in the repeat runs; inconclusive = weak or mixed curves; inactive = no such curve, though single readings can be large; an effect the other way counts as inactive or inconclusive.

Chain of Thyrotropin receptor (Homo sapiens) (P16473 whole entry, looked up): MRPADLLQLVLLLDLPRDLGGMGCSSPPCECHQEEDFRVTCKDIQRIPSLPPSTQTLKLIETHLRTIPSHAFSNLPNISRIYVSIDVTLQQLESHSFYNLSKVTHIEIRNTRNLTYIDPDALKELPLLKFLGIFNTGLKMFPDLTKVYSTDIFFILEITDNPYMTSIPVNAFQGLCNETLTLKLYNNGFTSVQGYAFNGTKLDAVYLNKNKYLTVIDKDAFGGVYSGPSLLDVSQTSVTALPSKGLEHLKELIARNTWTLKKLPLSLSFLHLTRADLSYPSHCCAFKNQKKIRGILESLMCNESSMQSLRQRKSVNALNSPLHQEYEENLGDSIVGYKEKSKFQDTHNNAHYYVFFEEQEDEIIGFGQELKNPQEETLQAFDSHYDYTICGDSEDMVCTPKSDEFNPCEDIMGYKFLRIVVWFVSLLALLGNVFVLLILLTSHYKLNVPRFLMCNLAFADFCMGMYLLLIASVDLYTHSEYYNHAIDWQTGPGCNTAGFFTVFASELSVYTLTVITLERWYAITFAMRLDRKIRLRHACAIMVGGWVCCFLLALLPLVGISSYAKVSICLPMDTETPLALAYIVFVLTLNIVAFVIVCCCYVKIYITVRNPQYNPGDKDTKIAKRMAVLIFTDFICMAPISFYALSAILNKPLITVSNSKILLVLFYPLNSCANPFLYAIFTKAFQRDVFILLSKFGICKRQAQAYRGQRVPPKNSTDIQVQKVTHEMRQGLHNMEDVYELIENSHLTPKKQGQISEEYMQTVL
Chain of Nuclear receptor subfamily 1 group I member 3 (Homo sapiens) (Q14994 whole entry, looked up): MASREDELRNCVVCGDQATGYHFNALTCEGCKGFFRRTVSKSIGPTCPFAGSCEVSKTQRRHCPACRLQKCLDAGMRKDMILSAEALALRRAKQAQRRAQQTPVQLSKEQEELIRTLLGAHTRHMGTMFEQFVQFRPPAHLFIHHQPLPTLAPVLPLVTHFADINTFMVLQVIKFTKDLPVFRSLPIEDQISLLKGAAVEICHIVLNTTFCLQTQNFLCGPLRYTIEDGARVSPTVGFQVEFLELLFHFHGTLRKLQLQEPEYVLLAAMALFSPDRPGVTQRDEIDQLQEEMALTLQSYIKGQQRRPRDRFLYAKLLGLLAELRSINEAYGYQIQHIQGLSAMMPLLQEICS

In the case of `Oc1c(Cl)cc(Cl)c(Cl)c1Cc1c(O)c(Cl)cc(Cl)c1Cl`, the Potency is 7.67 µM (active) in [1]; 9.44 µM (active) in assay [2]; 10.8 µM (active) and 10.9 µM (active) and 9.44 µM (active) in assay [3]; 15.3 µM (active) and inactive in assay [5]; 19.4 µM (active) and 19.5 µM (active) in assay [6]; 25.2 µM (active) and 40.1 µM (active) in assay [8]. Further, the Potency is 3.08 µM (active) and 5.49 µM (active) in assay [11]; 48.9 µM (active) and 49 µM (active) and inactive in [13]. The Potency result in [4], in [7], in assay [10], in [12] and in assay [14] was “inactive” each time. Besides, the activity change, positive = activation was -49.7% (inactive) in assay [9] (at 42.5 µM (top of the series)); -37.2% (inactive) and -60.8% (inactive) in [9] (at 92.4 µM (top of the series)).
Turning to `CC(COc1ccccc1)N(CCCl)Cc1ccccc1` (stereo not given), the Potency result in [1], in [2], in assay [3], in [15], in assay [10] and in assay [12] was “inactive” throughout. The Potency result in assay [16] was “inactive”. Besides, the Potency is 27.6 µM (active) and 8.63 µM (active) and 10.6 µM (active) in [4]; 30.9 µM (active) and 43.3 µM (active) and 29.8 µM (active) in [5]; 49.5 µM (active) and inactive in assay [6]; 113 µM (active) in assay [7]; 49.5 µM (active) and 49 µM (active) in [11]; 49.5 µM (active) and 21.3 µM (active) in assay [13]. In addition, the Potency in assay [14] was 49.5 µM (active) and 49 µM (active).
Consider `Nc1nc2ccccc2[nH]1`, for which the Potency result in assay [1], in assay [2], in assay [3], in [4], in assay [15] and in assay [5] was “inactive” each time. Besides, the Potency result in assay [6], in [7], in [8], in [10], in assay [11] and in assay [12] was “inactive” each time. Moreover, the Potency entry in assay [16], in assay [13] and in assay [14] was “inactive” throughout.
On to `O=Nc1ccc(Nc2ccccc2)cc1`, for which the Potency result in assay [1], in assay [2], in [3] and in assay [12] was “inactive” throughout. Also, the Potency in [4] was 17.2 µM (active); in assay [15], 15.4 µM (active) and 19.3 µM (active); in assay [17], 9.69 µM (active); in [6], 55.3 µM (active); in [8], 50.8 µM (active); in assay [11], 6.2 µM (active) and 9.77 µM (active). Further, the Potency is 5.53 µM (active) and 6.92 µM (active) in assay [13]; 11 µM (active) and 9.77 µM (active) in assay [14]. Moreover, in assay [9] (at 92.4 µM (top of the series)), the activity change, positive = activation is -76% (active).
For the compound `Cc1c(O)cccc1C(=O)N[C@@H](CSc1ccccc1)[C@H](O)CN1C[C@H]2CCCC[C@H]2C[C@H]1C(=O)NC(C)(C)C`, the Potency is 26.6 µM (active) and 23.7 µM (active) in assay [1]; 26.6 µM (active) and 11.9 µM (active) in assay [2]; 59.5 µM (active) and 26.6 µM (active) in assay [3]; 9.43 µM (active) in assay [15]; 12 µM (active) and inactive in assay [6]; 49.2 µM (active) in assay [8]. Moreover, the Potency in assay [11] was 19 µM (active). Also, the Potency result in [4], in assay [17], in assay [5], in assay [7], in assay [12] and in [13] was “inactive” throughout. In addition, the activity change, positive = activation in [9] (at 42.5 µM (top of the series)) was -54.6% (inactive); in [9] (at 92.4 µM (top of the series)) it was -64.1% (inactive).
For the compound `CN(C)c1ccc2nc3ccc(=[N+](C)C)cc-3sc2c1`, the Potency in assay [1] is 24.3 µM (active) and 13.3 µM (active); in [2], 27.3 µM (active) and 11.9 µM (active); in [4], 1.54 µM (active) and 750 nM (active); in assay [15], 2.62 µM (active) and 7.7 µM (active); in assay [18], 1.86 µM (active) and 1.93 µM (active) and 2.66 µM (active); in [6], 5.92 µM (active) and 43.6 µM (active) and inactive. For the same compound, the Potency in assay [8] is 21.7 µM (active) and 45 µM (active) and 43.8 µM (active); in assay [19] it was 739 nM (active) and 433 nM (active) and 473 nM (active); in [10] it was 16.7 µM (active) and 12.3 µM (active) and 19 µM (active); in [11] it was 1.87 µM (active) and 1.74 µM (active) and 2.68 µM (active); in assay [16] it was 21 µM (active) and 12.3 µM (active) and 23.9 µM (active); in [14], 2.97 µM (active) and 3.09 µM (active) and 2.68 µM (active). The Potency entry in assay [3], in assay [17], in assay [12] and in assay [13] was “inactive” each time. Besides, the activity change, positive = activation is -59.7% (inactive) and -55.3% (inactive) in assay [9] (at 42.5 µM (top of the series)); -71.3% (inactive) in assay [9] (at 92.4 µM (top of the series)).
